The target in test [1] is Protein kinase C gamma type (Homo sapiens) (UniProt P05129). To be noted: at 1 µM.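 Also: each value is an averaged percent inhibition of the enzyme.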
For test [2], the target named is T1, Protein kinase C iota type (Homo sapiens) (UniProt P41743).
T1 sequence (whole entry): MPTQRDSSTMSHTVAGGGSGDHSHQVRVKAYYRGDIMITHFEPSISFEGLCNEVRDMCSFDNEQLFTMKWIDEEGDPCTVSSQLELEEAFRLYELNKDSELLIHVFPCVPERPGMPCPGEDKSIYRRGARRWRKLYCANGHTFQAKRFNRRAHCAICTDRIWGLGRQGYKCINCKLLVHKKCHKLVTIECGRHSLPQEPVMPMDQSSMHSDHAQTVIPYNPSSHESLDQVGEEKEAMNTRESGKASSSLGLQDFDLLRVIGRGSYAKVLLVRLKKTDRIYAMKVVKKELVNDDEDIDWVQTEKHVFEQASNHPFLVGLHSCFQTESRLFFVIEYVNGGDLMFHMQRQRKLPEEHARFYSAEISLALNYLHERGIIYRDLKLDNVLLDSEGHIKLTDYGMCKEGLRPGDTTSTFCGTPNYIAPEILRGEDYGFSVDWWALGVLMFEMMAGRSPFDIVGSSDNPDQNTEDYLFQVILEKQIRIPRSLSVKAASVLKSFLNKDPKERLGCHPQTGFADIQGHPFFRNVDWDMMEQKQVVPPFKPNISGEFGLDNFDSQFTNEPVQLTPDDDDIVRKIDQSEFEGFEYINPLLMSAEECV
As to conditions: at 0.1 µM.

The target in test [3] is T1, Protein kinase C iota type (Homo sapiens). As to conditions: at 1 µM.
Test [4] deals with Protein kinase C theta type (Homo sapiens) (UniProt Q04759). As to conditions: at 0.1 µM.
Chain of Protein kinase C theta type (Homo sapiens) (Q04759 whole entry, looked up): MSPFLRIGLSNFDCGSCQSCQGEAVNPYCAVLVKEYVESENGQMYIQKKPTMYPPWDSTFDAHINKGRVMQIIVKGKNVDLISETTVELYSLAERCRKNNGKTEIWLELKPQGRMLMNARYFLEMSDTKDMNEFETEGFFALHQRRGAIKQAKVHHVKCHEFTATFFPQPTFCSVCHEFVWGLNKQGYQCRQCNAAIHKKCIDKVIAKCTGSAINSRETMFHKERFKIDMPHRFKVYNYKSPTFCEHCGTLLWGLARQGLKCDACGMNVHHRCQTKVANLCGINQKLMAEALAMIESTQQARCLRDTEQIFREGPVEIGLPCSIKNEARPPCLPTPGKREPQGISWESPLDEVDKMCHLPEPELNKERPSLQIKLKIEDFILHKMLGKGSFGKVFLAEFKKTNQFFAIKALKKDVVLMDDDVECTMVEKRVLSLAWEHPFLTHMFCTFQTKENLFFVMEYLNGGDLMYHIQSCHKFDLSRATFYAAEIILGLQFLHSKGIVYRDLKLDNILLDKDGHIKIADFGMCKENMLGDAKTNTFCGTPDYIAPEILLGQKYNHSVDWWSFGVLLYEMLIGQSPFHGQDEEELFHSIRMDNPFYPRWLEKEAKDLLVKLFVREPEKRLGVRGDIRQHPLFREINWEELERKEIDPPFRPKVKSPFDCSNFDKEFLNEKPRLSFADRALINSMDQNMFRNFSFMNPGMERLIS
The target is the same in test [5]. As to conditions: at 1 µM.
The target of test [6] is Protein kinase C beta type (Homo sapiens) (UniProt P05771). As to conditions: at 0.1 µM.
Chain of Protein kinase C beta type (Homo sapiens) (P05771 2-671 limits assumed): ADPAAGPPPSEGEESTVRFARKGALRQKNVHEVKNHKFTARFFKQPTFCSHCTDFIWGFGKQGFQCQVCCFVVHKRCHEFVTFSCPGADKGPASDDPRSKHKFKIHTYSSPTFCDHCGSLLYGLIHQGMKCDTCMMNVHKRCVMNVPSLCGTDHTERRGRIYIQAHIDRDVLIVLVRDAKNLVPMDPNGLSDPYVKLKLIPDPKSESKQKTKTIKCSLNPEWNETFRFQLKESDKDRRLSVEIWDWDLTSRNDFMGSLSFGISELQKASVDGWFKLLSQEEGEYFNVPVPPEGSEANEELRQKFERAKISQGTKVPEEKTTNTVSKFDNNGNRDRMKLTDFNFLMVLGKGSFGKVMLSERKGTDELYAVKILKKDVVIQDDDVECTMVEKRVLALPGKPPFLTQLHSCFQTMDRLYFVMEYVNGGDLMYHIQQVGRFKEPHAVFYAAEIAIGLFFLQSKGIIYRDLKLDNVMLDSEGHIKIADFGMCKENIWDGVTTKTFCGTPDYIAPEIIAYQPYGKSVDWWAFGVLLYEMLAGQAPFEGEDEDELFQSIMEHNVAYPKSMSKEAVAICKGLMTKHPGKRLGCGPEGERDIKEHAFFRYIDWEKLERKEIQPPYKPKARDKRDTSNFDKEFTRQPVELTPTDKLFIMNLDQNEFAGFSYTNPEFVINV
Test [7] has the same target. To be noted: at 1 µM.
For test [8], the target named is T2, Serine/threonine-protein kinase D1 (Homo sapiens) (UniProt Q15139).
T2 sequence (whole entry): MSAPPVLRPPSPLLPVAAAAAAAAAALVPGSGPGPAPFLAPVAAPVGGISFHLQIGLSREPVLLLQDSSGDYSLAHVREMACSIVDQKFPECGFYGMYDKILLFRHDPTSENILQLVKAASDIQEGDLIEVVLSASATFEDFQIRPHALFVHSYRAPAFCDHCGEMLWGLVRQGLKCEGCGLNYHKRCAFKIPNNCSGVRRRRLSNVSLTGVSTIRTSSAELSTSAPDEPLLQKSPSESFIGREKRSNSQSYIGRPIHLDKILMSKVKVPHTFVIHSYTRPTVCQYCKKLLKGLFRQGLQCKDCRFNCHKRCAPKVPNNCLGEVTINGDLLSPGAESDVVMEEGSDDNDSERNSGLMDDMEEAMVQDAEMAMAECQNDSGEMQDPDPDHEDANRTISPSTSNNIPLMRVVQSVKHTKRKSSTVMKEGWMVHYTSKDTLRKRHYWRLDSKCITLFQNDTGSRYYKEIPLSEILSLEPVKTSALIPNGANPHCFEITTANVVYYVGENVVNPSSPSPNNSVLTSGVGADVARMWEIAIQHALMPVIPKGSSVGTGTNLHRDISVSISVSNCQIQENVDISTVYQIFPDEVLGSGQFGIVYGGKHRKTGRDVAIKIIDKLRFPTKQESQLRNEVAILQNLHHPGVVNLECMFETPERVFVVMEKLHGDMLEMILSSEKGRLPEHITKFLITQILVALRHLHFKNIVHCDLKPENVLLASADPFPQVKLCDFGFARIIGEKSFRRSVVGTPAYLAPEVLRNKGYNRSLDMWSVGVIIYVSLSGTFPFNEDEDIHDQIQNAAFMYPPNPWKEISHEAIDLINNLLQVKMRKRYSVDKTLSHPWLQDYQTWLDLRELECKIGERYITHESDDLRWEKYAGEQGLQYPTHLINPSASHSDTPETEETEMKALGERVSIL
To be noted: at 0.1 µM.

The target of test [9] is T2, Serine/threonine-protein kinase D1 (Homo sapiens). As to conditions: at 1 µM.
Test [10] deals with T3, Serine/threonine-protein kinase D2 (Homo sapiens) (UniProt Q9BZL6).
T3 sequence (whole entry): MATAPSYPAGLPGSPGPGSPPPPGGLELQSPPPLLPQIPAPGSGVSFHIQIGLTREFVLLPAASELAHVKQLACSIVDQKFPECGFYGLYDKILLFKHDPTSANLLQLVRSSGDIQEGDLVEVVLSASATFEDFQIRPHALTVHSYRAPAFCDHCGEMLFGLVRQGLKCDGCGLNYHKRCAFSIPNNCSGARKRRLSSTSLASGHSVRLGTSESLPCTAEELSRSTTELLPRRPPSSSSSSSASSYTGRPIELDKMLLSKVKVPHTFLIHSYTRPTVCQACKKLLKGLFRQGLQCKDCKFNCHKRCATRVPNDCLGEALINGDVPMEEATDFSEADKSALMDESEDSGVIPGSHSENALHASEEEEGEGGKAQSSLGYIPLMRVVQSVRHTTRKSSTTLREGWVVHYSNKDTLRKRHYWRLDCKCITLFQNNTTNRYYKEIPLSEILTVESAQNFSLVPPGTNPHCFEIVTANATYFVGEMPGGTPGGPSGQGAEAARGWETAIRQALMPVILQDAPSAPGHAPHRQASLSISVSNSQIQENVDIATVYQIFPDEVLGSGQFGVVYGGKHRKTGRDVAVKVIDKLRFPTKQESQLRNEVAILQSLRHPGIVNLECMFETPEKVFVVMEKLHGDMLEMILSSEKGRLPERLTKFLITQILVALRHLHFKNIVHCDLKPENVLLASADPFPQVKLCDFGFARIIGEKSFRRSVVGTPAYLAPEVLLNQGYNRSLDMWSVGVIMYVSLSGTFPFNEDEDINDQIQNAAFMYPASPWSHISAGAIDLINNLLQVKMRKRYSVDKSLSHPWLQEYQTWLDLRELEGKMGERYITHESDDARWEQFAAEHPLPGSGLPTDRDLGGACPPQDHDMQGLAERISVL
To be noted: at 0.1 µM.

Test [11] addresses T3, Serine/threonine-protein kinase D2 (Homo sapiens). To be noted: at 1 µM.
In test [12] the target is T4, Serine/threonine-protein kinase D3 (Homo sapiens) (UniProt O94806).
T4 sequence (whole entry): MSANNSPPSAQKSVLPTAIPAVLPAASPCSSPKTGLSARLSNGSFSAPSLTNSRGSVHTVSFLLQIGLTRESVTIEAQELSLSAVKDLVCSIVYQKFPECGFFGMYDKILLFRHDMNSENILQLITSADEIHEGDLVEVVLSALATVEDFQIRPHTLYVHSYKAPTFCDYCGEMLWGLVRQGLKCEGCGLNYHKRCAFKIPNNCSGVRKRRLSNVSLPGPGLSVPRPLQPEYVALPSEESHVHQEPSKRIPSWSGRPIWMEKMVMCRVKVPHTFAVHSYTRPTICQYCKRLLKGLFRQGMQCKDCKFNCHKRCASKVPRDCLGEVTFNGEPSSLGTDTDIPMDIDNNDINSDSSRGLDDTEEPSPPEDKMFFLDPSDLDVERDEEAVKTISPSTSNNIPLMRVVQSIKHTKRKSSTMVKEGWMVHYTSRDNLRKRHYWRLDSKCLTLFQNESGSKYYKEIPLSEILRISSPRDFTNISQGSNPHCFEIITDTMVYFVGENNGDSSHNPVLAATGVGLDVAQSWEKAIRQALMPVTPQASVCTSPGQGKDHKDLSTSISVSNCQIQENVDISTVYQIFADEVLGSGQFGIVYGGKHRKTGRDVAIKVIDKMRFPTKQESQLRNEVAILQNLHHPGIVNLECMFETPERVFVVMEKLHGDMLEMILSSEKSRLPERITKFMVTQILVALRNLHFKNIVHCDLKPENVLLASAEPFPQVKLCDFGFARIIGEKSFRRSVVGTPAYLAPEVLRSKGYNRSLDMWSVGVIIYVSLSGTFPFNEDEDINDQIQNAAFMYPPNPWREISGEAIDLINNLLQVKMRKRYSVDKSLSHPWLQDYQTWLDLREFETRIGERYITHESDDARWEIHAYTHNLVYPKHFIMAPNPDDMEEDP
To be noted: at 0.1 µM.

Test [13] addresses T4, Serine/threonine-protein kinase D3 (Homo sapiens). As to conditions: at 1 µM.
Test [14] addresses T5, cGMP-dependent protein kinase 1 (Homo sapiens) (UniProt Q13976).
T5 sequence (whole entry): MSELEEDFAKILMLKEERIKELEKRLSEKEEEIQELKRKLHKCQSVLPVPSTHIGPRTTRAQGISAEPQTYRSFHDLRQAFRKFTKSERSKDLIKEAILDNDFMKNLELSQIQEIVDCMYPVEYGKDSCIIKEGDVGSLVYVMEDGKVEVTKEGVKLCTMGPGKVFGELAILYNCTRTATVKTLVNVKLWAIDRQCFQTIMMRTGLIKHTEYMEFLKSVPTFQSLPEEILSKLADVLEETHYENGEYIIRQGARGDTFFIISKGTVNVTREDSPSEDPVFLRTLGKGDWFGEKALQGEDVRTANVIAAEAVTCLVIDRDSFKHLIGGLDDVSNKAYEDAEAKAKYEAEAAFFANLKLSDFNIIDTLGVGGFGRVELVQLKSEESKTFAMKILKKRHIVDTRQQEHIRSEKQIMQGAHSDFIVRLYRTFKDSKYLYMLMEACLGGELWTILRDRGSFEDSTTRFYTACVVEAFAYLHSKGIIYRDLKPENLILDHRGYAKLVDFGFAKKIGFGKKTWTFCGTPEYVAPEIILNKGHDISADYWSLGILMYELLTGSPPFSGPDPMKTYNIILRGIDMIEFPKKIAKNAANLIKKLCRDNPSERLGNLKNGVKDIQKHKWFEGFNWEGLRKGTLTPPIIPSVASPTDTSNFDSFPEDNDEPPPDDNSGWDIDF
As to conditions: at 0.1 µM.

For test [15], the target named is T5, cGMP-dependent protein kinase 1 (Homo sapiens). To be noted: at 1 µM.
For test [16], the target named is T6, cGMP-dependent protein kinase 2 (Homo sapiens) (UniProt Q13237).
T6 sequence (whole entry): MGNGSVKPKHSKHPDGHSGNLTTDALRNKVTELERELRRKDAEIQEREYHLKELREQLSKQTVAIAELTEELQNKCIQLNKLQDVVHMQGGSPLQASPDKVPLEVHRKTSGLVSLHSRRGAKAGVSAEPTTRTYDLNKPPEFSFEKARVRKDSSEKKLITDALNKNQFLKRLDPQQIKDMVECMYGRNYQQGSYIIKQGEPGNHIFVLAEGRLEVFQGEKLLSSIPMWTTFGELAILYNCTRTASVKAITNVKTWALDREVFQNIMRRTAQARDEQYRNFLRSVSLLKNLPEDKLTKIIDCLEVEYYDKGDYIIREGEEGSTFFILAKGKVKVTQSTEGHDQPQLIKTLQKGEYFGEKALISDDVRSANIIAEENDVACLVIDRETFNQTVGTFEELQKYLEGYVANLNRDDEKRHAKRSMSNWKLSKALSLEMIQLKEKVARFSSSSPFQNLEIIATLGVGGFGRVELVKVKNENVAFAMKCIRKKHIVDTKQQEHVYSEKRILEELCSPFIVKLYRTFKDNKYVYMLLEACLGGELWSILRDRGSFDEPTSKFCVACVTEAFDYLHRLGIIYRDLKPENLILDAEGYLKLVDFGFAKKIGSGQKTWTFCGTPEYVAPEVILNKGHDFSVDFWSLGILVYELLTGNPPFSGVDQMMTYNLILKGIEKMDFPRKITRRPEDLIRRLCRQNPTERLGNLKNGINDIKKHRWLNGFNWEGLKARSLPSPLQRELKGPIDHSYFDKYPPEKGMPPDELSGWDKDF
As to conditions: at 0.1 µM.

For test [17], the target named is T6, cGMP-dependent protein kinase 2 (Homo sapiens). To be noted: at 1 µM.
For test [18], the target named is T7, cAMP-dependent protein kinase catalytic subunit PRKX (Homo sapiens) (UniProt P51817).
T7 sequence (whole entry): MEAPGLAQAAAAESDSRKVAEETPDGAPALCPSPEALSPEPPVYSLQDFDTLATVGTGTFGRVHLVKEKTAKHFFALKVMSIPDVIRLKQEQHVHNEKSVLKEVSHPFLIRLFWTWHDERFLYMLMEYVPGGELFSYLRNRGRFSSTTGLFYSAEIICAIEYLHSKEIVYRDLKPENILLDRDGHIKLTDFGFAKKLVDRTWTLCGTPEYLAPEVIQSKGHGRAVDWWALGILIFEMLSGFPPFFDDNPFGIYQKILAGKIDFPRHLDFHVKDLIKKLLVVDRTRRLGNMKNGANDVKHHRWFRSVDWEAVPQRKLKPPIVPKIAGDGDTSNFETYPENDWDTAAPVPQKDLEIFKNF
As to conditions: at 0.1 µM.

In test [19] the target is T7, cAMP-dependent protein kinase catalytic subunit PRKX (Homo sapiens). To be noted: at 1 µM.
Test [20] concerns the target Rho-associated protein kinase 1 (Homo sapiens) (UniProt Q13464). As to conditions: at 0.1 µM.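 Also: values are mean percent inhibition of ROCK1.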

Chain of Rho-associated protein kinase 1 (Homo sapiens) (Q13464 2-1354 limits assumed): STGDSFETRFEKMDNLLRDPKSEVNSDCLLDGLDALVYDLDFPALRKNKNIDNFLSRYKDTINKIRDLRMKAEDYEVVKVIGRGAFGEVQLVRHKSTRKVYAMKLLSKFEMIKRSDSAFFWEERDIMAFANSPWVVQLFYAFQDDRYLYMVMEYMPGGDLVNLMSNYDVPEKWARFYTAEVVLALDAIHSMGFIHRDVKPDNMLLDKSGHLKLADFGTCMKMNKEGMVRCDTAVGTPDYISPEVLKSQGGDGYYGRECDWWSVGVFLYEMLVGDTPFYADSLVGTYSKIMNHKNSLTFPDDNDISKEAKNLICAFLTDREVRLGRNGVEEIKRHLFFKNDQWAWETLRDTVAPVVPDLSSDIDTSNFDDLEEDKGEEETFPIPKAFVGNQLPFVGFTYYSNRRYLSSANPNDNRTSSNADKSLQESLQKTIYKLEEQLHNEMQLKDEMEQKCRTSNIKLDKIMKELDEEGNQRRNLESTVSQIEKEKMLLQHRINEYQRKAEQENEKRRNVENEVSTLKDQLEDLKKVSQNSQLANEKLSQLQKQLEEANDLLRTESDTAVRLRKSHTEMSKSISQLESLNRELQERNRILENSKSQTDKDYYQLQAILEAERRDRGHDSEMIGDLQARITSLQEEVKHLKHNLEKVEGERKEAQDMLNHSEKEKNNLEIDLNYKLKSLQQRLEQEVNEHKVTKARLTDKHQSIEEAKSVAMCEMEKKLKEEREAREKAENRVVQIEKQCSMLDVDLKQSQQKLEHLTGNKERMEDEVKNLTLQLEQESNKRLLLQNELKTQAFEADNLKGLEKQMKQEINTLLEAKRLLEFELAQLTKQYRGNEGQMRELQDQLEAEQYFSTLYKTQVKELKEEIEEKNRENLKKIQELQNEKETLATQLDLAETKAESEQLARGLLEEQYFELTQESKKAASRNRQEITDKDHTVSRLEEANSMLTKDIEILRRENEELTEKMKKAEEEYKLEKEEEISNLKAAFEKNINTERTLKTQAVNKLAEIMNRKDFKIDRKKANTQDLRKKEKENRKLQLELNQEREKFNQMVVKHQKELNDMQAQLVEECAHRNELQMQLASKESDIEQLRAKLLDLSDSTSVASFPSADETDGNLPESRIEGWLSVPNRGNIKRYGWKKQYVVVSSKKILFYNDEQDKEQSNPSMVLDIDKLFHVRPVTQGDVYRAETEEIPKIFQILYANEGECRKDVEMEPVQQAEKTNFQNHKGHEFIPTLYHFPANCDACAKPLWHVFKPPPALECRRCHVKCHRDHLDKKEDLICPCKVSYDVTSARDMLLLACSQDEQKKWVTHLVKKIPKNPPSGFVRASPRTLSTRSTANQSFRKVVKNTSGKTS

Usually inhibition stands for the relative decrease from the control value, in per cent. For the compound `CCNC(=O)O[C@H]1CN[C@H](C#Cc2cc3ncnc(Nc4ccc(OCc5cccc(F)c5)c(Cl)c4)c3s2)C1`, the inhibition in test [1] is 3.31%; in test [2], 1.37%; in [3], 3.17%; in test [4], 1.01%; in test [5] it was 0.75%; in test [6], -0.74%. The inhibition stood at 0.7% in test [7]; 2.66% in test [8]; 4.66% in test [9]; 2.15% in [10]; 3.71% in [11]; 2.4% in test [12]. Besides, the inhibition was 3.78% in test [13]; 2.33% in test [14]; 3.36% in test [15]; -0.03% in [16]; 2.81% in test [17]; -0.14% in test [18]. Also, the inhibition was -0.33% in [19] and 0.96% in test [20].

The values are drawn from ChEMBL document CHEMBL1961873, “Compounds: GSK PKIS; Assays: Nanosyn kinase panel” (2012).
